Screening results as filed in PubChem.
HT1080 IDH1KD tx = qHTS for induction of synthetic lethality in tumor cells producing 2HG: qHTS for the HT-1080-IDH1KD cell line | Potency, µM (top dose mostly 46.1 µM), inactives show top-dose activity, negative = toxicity, actives largely listed as cytotoxic | HT-1080 IDH1 knockdown viability, ATP luminescence, 48 h | hit rate 2% among 360,000 | AID 686971, 2013;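 further: potency means the concentration at half of the fitted maximal effect; 0% = DMSO wells and -100% = cell-free medium wells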
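In this qHTS, HT-1080 cells depleted of IDH1 are exposed for 48 h at 37 °C to compound titrations. Toxicity is scored from CellTiter-Glo luminescence, with DMSO as full viability and medium alone as none.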
DT40 TDP1 no CPT = qHTS for Inhibitors of human tyrosyl-DNA phosphodiesterase 1 (TDP1): qHTS in cells in absence of CPT; DT40 Tdp1-/- hTDP1 cells, no CPT, ATP luminescence, 48 h; Potency, µM (series often up to 46.2 µM), for inactives: at the highest dose activity change, negative = growth inhibition, actives largely listed as inhibitors; hit rate 15% among 420,000; further: potency means the concentration at half of the fitted maximal effect; nearly all actives have a fitted effect of over 55% in size
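Compound effects on proliferation are scored in DT40 Tdp1-/-;hTDP1 cells in the absence of CPT. ATP levels (CellTiter-Glo luminescence) are recorded after a ≥48 hr, 37 °C incubation.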
DT40 TDP1 CPT = qHTS for Inhibitors of human tyrosyl-DNA phosphodiesterase 1 (TDP1): qHTS in cells in presence of CPT; Potency, µM (highest dose often 46.2 µM), for the others: at the highest dose activity change, negative = growth inhibition, most hits filed as inhibitors; hit rate 12% among 420,000; chicken DT40 Tdp1-/-;hTDP1 cells + 20 nM CPT, ATP luminescence, 48 h; further: potency means the concentration at half of the fitted maximal effect; nearly all actives have a fitted effect of over 55% in size
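Cell growth measured by CellTiter-Glo luminescence after a minimum 48 h, 37 C compound exposure with 20 nM CPT in Tdp1-knockout DT40 cells stably expressing hTDP1, seeded 400/well; qHTS titration format.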
HT1080-NT tox = qHTS for induction of synthetic lethality in tumor cells producing 2HG: qHTS for the HT-1080-NT fibrosarcoma cell line. Potency, µM (series often up to 46.1 µM), inactives show at the highest dose activity, negative = less viability, most hits filed as cytotoxic. HT-1080-NT fibrosarcoma viability, CellTiter-Glo ATP luminescence, 48 h. hit rate 1.6% among 360,000. AID 686970, 2013;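 further: NT is the 2HG producing partner of a matched IDH1 knockdown line; potency means the concentration at half of the fitted maximal effect; 0% = DMSO-treated cells and -100% = media-only wells without cells; nearly all actives have a fitted effect of over 55% in size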
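Compounds were tested in concentration-response format on HT-1080-NT cells for 48 hours at 37 degrees C. Cell viability came from CellTiter-Glo luminescence; curves were classified by r2, response magnitude and activity.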
IL-1B inflam inh = qHTS for Inhibitors of Inflammasome Signaling: IL-1-beta AlphaLISA Primary Screen; THP-1 LPS/ATP IL-1B secretion, AlphaLISA, 16 h; active compounds read low; activity change, % at 57.5 µM; hit rate 4.7% among 360,000; AID 743279, 2014; in the data active means activity change below about -50%; inconclusive means mostly about -30% to -49%
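Secreted IL-1B measured by AlphaLISA bead assay after 16 h compound exposure of THP-1 cells; compounds (final up to 57.5 uM) added 1 h before LPS (250 ng/mL) and ATP (1.25 mM) stimulation; lower signal means less secretion.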
An asterisk follows results filed as active; u = inconclusive; x = no result given; [ ] = remark or other dose. A selection: hits, their analogues and other compounds. The true share with any hit is near 19%. Unless noted, the call rests on the fitted dose curve; in most records, active means well fitted curve in the direction sought with a large enough effect; inconclusive means small, poorly fitted or top-dose-only effect, or another doubt; inactive means no such curve, though single readings can be large; an effect the other way counts as inactive or inconclusive. Unless noted, on the % scale 0 is the no-effect control and ±100 the full control effect.

SMILES	HT1080 IDH1KD tx	DT40 TDP1 no CPT	DT40 TDP1 CPT	HT1080-NT tox	IL-1B inflam inh
COc1cc(NC(=O)N2CCN(c3cc(-c4noc(C)n4)ccc3C)CC2)cc(OC)c1OC	x	-3%	-3%	x	x
CC(=O)c1ccccc1NC(=O)CSc1nnc(Cc2csc(C)n2)o1	-2%	6%	-12%	2%	-11
Cc1cc(C(=O)Nc2c(C)n(C)n(-c3ccccc3)c2=O)c2ccccc2n1	11%	9%	1%	14%	1
CC(=O)c1ccc(-c2cc([C@H]3[C@H]4C=CC[C@@H](C)[C@@H]4C(=O)N3Cc3ccccc3)ccc2F)cc1	u	13µM*	15µM*	u	-23
Cc1ccc(SCCN2CCC(NC(=O)OCc3ccccc3)CCC2=O)cc1 (stereo unspecified)	-2%	18µM*	u	1%	3
Cn1c(SCc2nc(-c3ccc(Cl)cc3)no2)nnc1-c1ccco1	1%	u	-22%	1%	14
CC(C)CC(=O)Nc1nc(=S)ss1	-2%[9.24 µM]	10µM*	u	-2%	-1
CC(C(=O)NCCC1=CCCCC1)c1ccc([N+](=O)[O-])cc1 (stereo unspecified)	-2%	16µM*	u	-5%	4
CC(=O)Nc1ccc(S(=O)(=O)NNc2ccc([N+](=O)[O-])cc2)cc1	16µM*	u	u	u	-7
Cc1ccnc2c(O)cccc12	x	0.89µM*	1.3µM*	x	x
CC(=O)Nc1ccc(NC(=O)COC(=O)Cc2cccs2)cc1	1%	-20%	u	-3%	38
Cc1cccc(COC[C@H](Cc2ccccc2)N2CCN(C(=O)c3cccc(Cl)c3)CCC2=O)c1	u	u	u	-30%	-8
CCOC(=O)C1CCCN(S(=O)(=O)c2ccc(-c3cc(C)no3)s2)C1 (stereo unspecified)	-6%	-13%	u	-10%	5
CCN1C[C@@H]2[C@@H]3C(=O)N(Cc4ccccc4)C(=O)[C@@H]3[C@](Cc3ccccc3)(C1=O)N2C(=O)c1ccc(C(C)(C)C)cc1	5%	18µM*	16µM*	-3%	-13
Cc1ccccc1-c1nc2cc(NC(=O)Cc3ccc(Cl)cc3)ccc2o1	x	21µM*	u	x	x
CC(Nc1cccnc1)=C(C#N)C#N	3%	3%	-12%	8%	1
Cc1cc(C)c2c(n1)nn1c(N3CCN(c4ccccc4C)CC3)cc(C)nc21	8%	u	u	16%	6
O=C(COC(=O)c1ccc(S(=O)(=O)C(F)F)cc1)NC(=O)NC1CCCCC1	-9%	-1%	-2%	-2%	12
c1ccc(C(c2ccccc2)c2noc(CN3CCC(c4ccncc4)CC3)n2)cc1	-14%	u	21µM*	-13%	-17
Cc1ccc(-c2nc(CSCC(=O)NCCN3CCN(Cc4ccccc4)CC3)c(C)o2)cc1	-11%	21µM*	u	-7%	-27
COc1cccc(OCCSc2nc3ccccc3n2CC(=O)N2CCOCC2)c1	x	1%	-28%	x	x
O=C(CSc1ccc(-c2nc3ccccc3[nH]2)cn1)Nc1ccc(S(=O)(=O)NC2CC2)cc1	-10%	21µM*	26µM*	-19%	11
COCCCN1C(=O)C(CC(=O)NCc2cccs2)CC(C(=O)N2CCCCCC2)=C1C (stereo unspecified)	1%	5%	21%	13%	x
CC1CCCCN1S(=O)(=O)c1ccc(C(=O)Nc2sc3c(c2C(N)=O)CC(C)(C)NC3(C)C)cc1 (stereo unspecified)	x	u	26µM*	x	x
COc1ccccc1NC(=S)N1CC(C)OC(C)C1 (stereo unspecified)	-2%	-22%	-12%	4%	13
